From PubChem BioAssay (NCATS)
Records with an inconclusive call do not appear. A call without a number means that no potency is given here. Calls of active or inactive are those of the source. The call rests on the fitted dose curve; in most records, active means well fitted inhibition curve with a large enough effect; inconclusive means small, poorly fitted or top-dose-only effect; inactive means flat fitted curve, though single readings scatter. Bridge positions count the residues as written; N and C are the ends. Square brackets hold non-standard residues; d marks the D form. Peptide text beside a SMILES is read from it. Orn = NCCC[CH](N)C(=O)O; Mpa = O=C(O)CCS
Potency means the concentration at half of the fitted maximal effect.

What follows are compounds tested against Glutathione peroxidase 1 (Homo sapiens) (UniProt P07203) (assay: Primary qHTS Assay for Inhibitors of Recombinant Selenoprotein Glutathione Peroxidase 1 (GPX1) (AID 1845191; further: nearly all actives have a fitted effect of over 65% in size)). Details: recombinant GPX1, GR-coupled NADPH fluorescence, 15 min; series mostly up to 48.8 µM.
Glutathione peroxidase 1 (Homo sapiens), sequence (P07203 whole entry, looked up): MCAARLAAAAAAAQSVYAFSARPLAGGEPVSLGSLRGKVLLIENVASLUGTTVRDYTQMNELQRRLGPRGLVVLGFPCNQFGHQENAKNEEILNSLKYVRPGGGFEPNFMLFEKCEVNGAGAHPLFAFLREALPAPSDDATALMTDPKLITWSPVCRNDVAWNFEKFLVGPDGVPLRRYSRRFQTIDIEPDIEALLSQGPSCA
How it was run: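 NADPH consumption tracked by fluorescence at 340/450 nm between t=0 and t=15 min, room temperature. Final mix: 10 nM GPX1, 100 nM glutathione reductase, 1 mM GSH, 0.5 mM NADPH, 0.5 mM cumene hydroperoxide, 0.01% BSA; 30 min compound–enzyme preincubation.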
For `C=C1C/C(=C\C=C2/CCC[C@]3(C)[C@@H]([C@H](C)/C=C/C(C)C(C)C)CC[C@@H]23)[C@@H](O)C[C@@H]1O` (stereo not given in full), the Potency was “inactive”.
In the case of `CCc1c(C(=O)Nc2cc(S(=O)(=O)N(CC)CC)ccc2O)[nH]c(C)c1C(C)=O`, the Potency is reported as “inactive”.
`CN(C)c1ccc(C(=O)NCCCCCC(=O)NO)cc1` was tested, and the Potency was “inactive”.
`C/C(=N\N=C(N)N)c1ccc(NC(=O)Nc2ccc(/C(C)=N/N=C(N)N)cc2)cc1` was tested, and the Potency was “inactive”.
For `CCN1CCN(C2(C(=O)NCCc3ccccc3)Cc3ccccc3C2)CC1`, the Potency was “inactive”.
With `CCOc1ccc(CC2NC(=O)CCSSCC(C(=O)N3CCCC3C(=O)NC(CCCN)C(=O)NCC(N)=O)NC(=O)C(CC(N)=O)NC(=O)C(C(C)O)NC(=O)C(C(C)CC)NC2=O)cc1` (stereo not given) ([Mpa]Y(Et)ITNCP[Orn]G-NH2; disulfide 1-6; configuration not given here) the Potency was “inactive”.
`C/C=C(\C)C(=O)O` was tested, and the Potency was “inactive”.
For `Cc1c(C(=O)Nc2cccc(-c3nc4ccccc4s3)c2)oc2ccc(F)cc12`, the Potency was “inactive”.
In the case of `C[N+](C)(C)C1CCC(CC2CCC([N+](C)(C)C)CC2)CC1` (stereo not given), the Potency is reported as “inactive”.
For `N#Cc1ncccn1`, the Potency was “inactive”.
For `CN(Cc1cccc(N2CCN(C(c3ccccc3)c3ccccc3)CC2)c1)[S+](C)(=O)[O-]`, the Potency was “inactive”.
In the case of `O=C(c1cccc(Br)c1)N1CCC(N2CCCC2)CC1`, the Potency is reported as “inactive”.
`CCN(CCN(C)C)C(=O)CNCc1cc(C(=O)O)ccn1` was tested, and the Potency was “inactive”.
For `Cc1cc(-c2nc3ncccc3o2)ccc1NC(=O)COc1ccc(C(C)(C)C)cc1`, the Potency was “inactive”.
In the case of `COc1ccc(-c2c(C)nn3c4c(cnc23)C(=O)CC(c2ccc(C)cc2)C4)cc1` (stereo not given), the Potency is reported as “inactive”.
For `CC(=O)O[C@]1(C(C)=O)CC[C@H]2[C@@H]3C=C(C)C4=CC(=O)CC[C@@H]4[C@H]3CC[C@@]21C`, the Potency was “inactive”.
In the case of `CC1CCc2c(cc(Br)c(F)c2Br)N1C=O` (stereo not given), the Potency is reported as “inactive”.
`O=C(Cn1ncc2c1-c1ccccc1OC2)N1CCN(c2ccccc2)CC1` was tested, and the Potency was “inactive”.
For `CC(C)CCC[C@@H](C)[C@H]1CC[C@H]2[C@@H]3CC[C@H]4C[C@@H](O)CC[C@]4(C)[C@@H]3CC[C@]12C`, the Potency was “inactive”.
For `C=C(C)CNc1ccc(C(C)C(=O)O)cc1` (stereo not given), the Potency was “inactive”.
For `CN1C(=O)[C@]23C[C@H]4C(C)(C)[C@]5(CNc6c5ccc5c6OC=CC(C)(C)O5)C[C@@]41CN2CC[C@@]3(C)O`, the Potency was “inactive”.
In the case of `CNCCN1CCC(OCc2ccccc2)CC1`, the Potency is reported as “inactive”.
For `CC(NC(=O)c1ccccc1N=Cc1c(O)ccc2ccccc12)c1ccccc1` (stereo not given), the Potency was “inactive”.
For `CN1CCc2cc(Nc3ncc(C4CC4)c(NCCCNC(=O)C4CCC4)n3)ccc2C1`, the Potency was “inactive”.
For `Cc1ccc2nc(-c3ccc(Cl)c(NC(=O)c4ccc5c(c4)OCCO5)c3)oc2c1`, the Potency was “inactive”.
For `CCn1cc(-c2cccc(C(F)(F)F)c2)c2sc(C(N)=NC3CCS(=O)(=O)CC3)cc2c1=O`, the Potency was 20.2 µM (active).
`CCCCC[C@@H](O)CC[C@H]1[C@@H]2Cc3cccc(OCC(=O)O)c3C[C@@H]2C[C@@H]1O` was tested, and the Potency was “inactive”.
In the case of `COc1ccc(-c2cc(-c3ccc4c(c3)NC(=O)CO4)nc3c2COc2ccc(C)cc2-3)cc1`, the Potency is reported as “inactive”.
`COc1ccc(S(=O)(=O)ON=C2C=C(C)C(=O)C(C)=C2)cc1` was tested, and the Potency was “inactive”.
With `CCOC(=O)N[C@@H]1CC[C@@H]2[C@@H](C1)C[C@H]1C(=O)O[C@H](C)C1[C@H]2/C=C/c1ccc(-c2cccc(F)c2)cn1` (stereo not given in full) the Potency was “inactive”.
`CCn1c(-c2nc3cc(C(=O)N4CCC[C@@H](N)C4)cc(OC)c3n2C)cc2ccccc21` was tested, and the Potency was “inactive”.
For `CCOC(=O)[C@H](C)C[C@@H](Cc1ccc(-c2ccccc2)cc1)NC(=O)CCC(=O)O`, the Potency was “inactive”.
For `CC(c1ccc(-c2ccc(CC(=O)O)cn2)cc1)N1CCCCC1` (stereo not given), the Potency was “inactive”.
`Clc1ccc(-c2csc(NN=C3CCCC3)n2)cc1` was tested, and the Potency was “inactive”.
In the case of `Cc1ccc2nc(NC(=O)CSc3nc4c(c(=O)n3C)SC(C)C4)sc2c1` (stereo not given), the Potency is reported as “inactive”.
In the case of `COc1cccc(C(c2sc3nc(-c4ccco4)nn3c2O)N2CCN(C)CC2)c1` (stereo not given), the Potency is reported as “inactive”.
`O=C(O)C1CCc2cc(C3CCCCC3)c(Cl)cc21` (stereo not given) was tested, and the Potency was “inactive”.
`CC(C)OC(=O)CCC/C=C\C[C@@H]1[C@@H](CC[C@@H](O)CCc2ccccc2)[C@H](O)C[C@@H]1O` was tested, and the outcome was “inactive [at 9.52 µM]”.
In the case of `C=C(NC(=O)C(=C)NC(=O)c1csc(C2=N[C@H]3c4csc(n4)[C@H]4NC(=O)c5csc(n5)[C@H]([C@@](C)(O)[C@@H](C)O)NC(=O)[C@H]5CSC(=N5)C(=CC)NC(=O)[C@H]([C@@H](C)O)NC(=O)c5csc(n5)[C@]3(CC2)NC(=O)[C@H](C)NC(=O)C(=C)NC(=O)[C@H](C)NC(=O)[C@H](C(C)CC)N[C@@H]2C=Cc3c([C@H](C)O)cc(nc3[C@H]2O)C(=O)O[C@@H]4C)n1)C(N)=O` (stereo not given in full), the Potency is reported as “inactive”.
With `Cc1nc2c(c(C)c1CCC(=O)N1CCN(c3ccccc3)CC1)c(=O)n(C)c(=O)n2C` the Potency was “inactive”.
